# Activity calls are given as the source filed them.
# Experiments:
# [1] = small molecules captured by biotinylated probe aFSTL3 – biochemical, small-molecule microarray, fluorescence 635/667, stem cell growth factor project, primary screen (AID 1064); conditions: higher = more signal;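 note: measures binding of the biotinylated anti-FSTL3 antibody to printed compounds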
# [2] = binders from COS7 lysate, DM2A8 probe, primary screen, torsin A project, cell lysate, small-molecule microarray, fluorescence 635/667 (AID 1065); conditions: higher = more signal, COS7 lysate expressing mutant human TOR1A
# [3] = small molecules captured by biotinylated probe aFGF2 – biochemical, small-molecule microarray, fluorescence 635/667, stem cell growth factor project, primary screen (AID 1067); conditions: higher = more signal;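 note: measures binding of biotinylated aFGF2 protein to printed compounds on slides; z-score merges feature fluorescence and signal-to-noise across triplicate slides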
# [4] = small molecules captured by biotinylated probe aFGF10 – biochemical, small-molecule microarray, fluorescence 635/667, stem cell growth factor project, primary screen (AID 1071); conditions: higher = more signal;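 note: score merges 667 nm spot intensity and signal to noise from triplicate slides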
# [5] = target: Neurogenic locus notch homolog protein 2 (Homo sapiens) (UniProt Q04721); test: small molecules binding Notch2 protein – biochemical, small-molecule microarray, 635 nm fluorescence, stem cell growth factors, primary screen (AID 1073); conditions: higher = more signal
# [6] = target: Pro-neuregulin-1, membrane-bound isoform (Homo sapiens) (UniProt Q02297); test: small molecules binding neuregulin-1 protein – biochemical, small-molecule microarray, fluorescence 635/667, psychiatric disease protein project, primary screen (AID 1075); conditions: NRG1 binding, 635 nm fluorescence, higher = more signal;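 note: score combines 667 nm spot fluorescence with signal to noise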
# Chain of Pro-neuregulin-1, membrane-bound isoform (Homo sapiens) (Q02297 whole entry, looked up, the tested form may be a part, canonical isoform): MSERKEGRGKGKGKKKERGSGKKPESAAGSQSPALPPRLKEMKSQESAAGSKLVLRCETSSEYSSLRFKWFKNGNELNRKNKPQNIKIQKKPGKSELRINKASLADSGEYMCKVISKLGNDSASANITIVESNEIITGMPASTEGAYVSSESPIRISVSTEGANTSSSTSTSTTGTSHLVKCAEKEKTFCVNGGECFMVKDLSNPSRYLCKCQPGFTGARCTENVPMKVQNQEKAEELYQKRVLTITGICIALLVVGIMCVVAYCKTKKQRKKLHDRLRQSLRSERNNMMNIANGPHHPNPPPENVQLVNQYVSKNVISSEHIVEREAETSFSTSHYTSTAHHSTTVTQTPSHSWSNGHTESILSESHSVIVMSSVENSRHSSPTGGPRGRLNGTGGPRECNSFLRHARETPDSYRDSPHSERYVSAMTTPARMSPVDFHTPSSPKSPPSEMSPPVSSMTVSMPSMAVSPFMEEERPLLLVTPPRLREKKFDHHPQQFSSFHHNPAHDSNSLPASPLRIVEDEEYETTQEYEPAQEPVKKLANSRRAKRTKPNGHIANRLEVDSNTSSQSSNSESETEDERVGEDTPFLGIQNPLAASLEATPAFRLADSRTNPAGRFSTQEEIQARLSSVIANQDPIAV
# [7] = system: Neuregulin-1 EGF-like domain; test: small molecules binding NRG1 EGF domain – biochemical, small-molecule microarray, 635 nm fluorescence, primary screen (AID 1081); conditions: higher = more signal;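 note: binding of the protein to compounds printed on small-molecule microarray slides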
# [8] = FRG1 expression reporter modulators in myotubes – cell-based, C2C12 myotubes, firefly/Renilla luciferase, luminescence, FRG1 inhibition for FSHD, primary screen (AID 1084); conditions: FRG1 promoter luciferase, higher = more signal, called active from +8 up or from −8 down
# [9] = small molecules captured by biotinylated probe aFST – biochemical, small-molecule microarray, fluorescence 635/667, stem cell growth factor project, primary screen (AID 1086); conditions: higher = more signal;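 note: score merges 667 nm fluorescence with signal-to-noise of each printed compound spot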
# [10] = binders of probe aHhip on microarray, primary screen, stem cell growth factor project, biochemical, small-molecule microarray, fluorescence 635/667 (AID 1087); conditions: higher = more signal;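 note: score merges spot fluorescence at 667nm with spot signal to noise ratio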
# [11] = system: PRMT1 (protein arginine N-methyltransferase 1); test: small molecules binding arginine methyltransferase PRMT1 – biochemical, small-molecule microarray, 635 nm fluorescence, primary screen (AID 1088); conditions: higher = more signal;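 note: binding of Prmt1 protein to compounds spotted on small-molecule microarray slides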
# [12] = growth effects on S. cerevisiae YJM789 – YJM789 clinical isolate, OD600, 24 h, basal, primary screen (AID 1089); conditions: higher = more signal, called active from +8 up or from −8 down;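 note: growth of clinical yeast isolate S. cerevisiae YJM 789 seeded 1000 cells per well; test concentration not given here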
# [13] = S. pombe growth modifiers, basal conditions – strain 972, OD600, 24 h, no modulator, primary screen (AID 1090);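 note: basal condition with compound alone and no growth modifier present; test concentration not given here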; conditions: S. pombe 972 growth, higher = more signal, called active from +8 up or from −8 down
# [14] = budding yeast growth modifiers under rapamycin – strain BY4716, OD600, 96 h, primary screen (AID 1091); note: test concentration not given here; conditions: S. cerevisiae BY4716 + rapamycin, higher = more signal, called active from +8 up or from −8 down
# [15] = target: Torsin-1A-interacting protein 2 (Homo sapiens) (UniProt Q8NFQ8); test: small molecules binding lysate-expressed LULL1 – cell lysate, human LULL1 lysate, 635/667 nm fluorescence, primary screen (AID 1092); conditions: small-molecule microarray, hLULL1 lysate binding, 635 nm fluorescence; higher = more signal;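 note: probe is lysate of COS7 cells overexpressing human LULL1; score merges per-feature 667 nm fluorescence with signal-to-noise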
# Chain of Torsin-1A-interacting protein 2 (Homo sapiens) (Q8NFQ8 whole entry, looked up): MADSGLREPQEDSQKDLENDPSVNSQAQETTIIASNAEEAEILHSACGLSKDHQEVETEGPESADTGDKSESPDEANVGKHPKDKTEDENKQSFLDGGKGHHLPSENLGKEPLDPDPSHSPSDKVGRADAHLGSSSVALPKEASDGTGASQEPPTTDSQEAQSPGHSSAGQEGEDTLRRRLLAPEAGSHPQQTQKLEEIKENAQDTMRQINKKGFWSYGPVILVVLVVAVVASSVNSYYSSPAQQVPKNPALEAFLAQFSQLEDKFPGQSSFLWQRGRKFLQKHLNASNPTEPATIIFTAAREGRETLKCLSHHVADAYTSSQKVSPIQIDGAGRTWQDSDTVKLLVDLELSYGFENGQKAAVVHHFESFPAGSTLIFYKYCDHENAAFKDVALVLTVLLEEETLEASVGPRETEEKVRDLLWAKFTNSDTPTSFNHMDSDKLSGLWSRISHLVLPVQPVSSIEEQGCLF
# [16] = optical density change of DRC41 E. coli – strain DRC41, OD650, 24 h, E. coli filamentation project, primary screen (AID 1093);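 note: MC1000 strain lacking acrAB efflux and sulA so SOS filamentation is blocked; test concentration not given here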; conditions: E. coli DRC41 growth, higher = more signal, called active from +8 up or from −8 down
# [17] = probe aLefty2 binding to arrayed compounds – biochemical, biotinylated probe, 635/667 nm fluorescence, primary screen (AID 1094); conditions: small-molecule microarray, higher = more signal;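 note: score merges spot fluorescence near 667 nm with spot signal-to-noise ratio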
# [18] = system: Noggin (protein binding on small-molecule microarray); test: small molecules binding Noggin protein – biochemical, 635/667 nm fluorescence, primary screen (AID 1095); conditions: 635 nm fluorescence, higher = more signal;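 note: score merges 667 nm feature fluorescence with signal to noise over triplicate slides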
# [19] = target: Neurogenic locus notch homolog protein 3 (Homo sapiens) (UniProt Q9UM47); test: small molecules binding NOTCH3 protein – biochemical, 635/667 nm fluorescence, primary screen (AID 1096); conditions: small-molecule microarray, 635 nm fluorescence, higher = more signal
# Chain of Neurogenic locus notch homolog protein 3 (Homo sapiens) (Q9UM47 whole entry, looked up): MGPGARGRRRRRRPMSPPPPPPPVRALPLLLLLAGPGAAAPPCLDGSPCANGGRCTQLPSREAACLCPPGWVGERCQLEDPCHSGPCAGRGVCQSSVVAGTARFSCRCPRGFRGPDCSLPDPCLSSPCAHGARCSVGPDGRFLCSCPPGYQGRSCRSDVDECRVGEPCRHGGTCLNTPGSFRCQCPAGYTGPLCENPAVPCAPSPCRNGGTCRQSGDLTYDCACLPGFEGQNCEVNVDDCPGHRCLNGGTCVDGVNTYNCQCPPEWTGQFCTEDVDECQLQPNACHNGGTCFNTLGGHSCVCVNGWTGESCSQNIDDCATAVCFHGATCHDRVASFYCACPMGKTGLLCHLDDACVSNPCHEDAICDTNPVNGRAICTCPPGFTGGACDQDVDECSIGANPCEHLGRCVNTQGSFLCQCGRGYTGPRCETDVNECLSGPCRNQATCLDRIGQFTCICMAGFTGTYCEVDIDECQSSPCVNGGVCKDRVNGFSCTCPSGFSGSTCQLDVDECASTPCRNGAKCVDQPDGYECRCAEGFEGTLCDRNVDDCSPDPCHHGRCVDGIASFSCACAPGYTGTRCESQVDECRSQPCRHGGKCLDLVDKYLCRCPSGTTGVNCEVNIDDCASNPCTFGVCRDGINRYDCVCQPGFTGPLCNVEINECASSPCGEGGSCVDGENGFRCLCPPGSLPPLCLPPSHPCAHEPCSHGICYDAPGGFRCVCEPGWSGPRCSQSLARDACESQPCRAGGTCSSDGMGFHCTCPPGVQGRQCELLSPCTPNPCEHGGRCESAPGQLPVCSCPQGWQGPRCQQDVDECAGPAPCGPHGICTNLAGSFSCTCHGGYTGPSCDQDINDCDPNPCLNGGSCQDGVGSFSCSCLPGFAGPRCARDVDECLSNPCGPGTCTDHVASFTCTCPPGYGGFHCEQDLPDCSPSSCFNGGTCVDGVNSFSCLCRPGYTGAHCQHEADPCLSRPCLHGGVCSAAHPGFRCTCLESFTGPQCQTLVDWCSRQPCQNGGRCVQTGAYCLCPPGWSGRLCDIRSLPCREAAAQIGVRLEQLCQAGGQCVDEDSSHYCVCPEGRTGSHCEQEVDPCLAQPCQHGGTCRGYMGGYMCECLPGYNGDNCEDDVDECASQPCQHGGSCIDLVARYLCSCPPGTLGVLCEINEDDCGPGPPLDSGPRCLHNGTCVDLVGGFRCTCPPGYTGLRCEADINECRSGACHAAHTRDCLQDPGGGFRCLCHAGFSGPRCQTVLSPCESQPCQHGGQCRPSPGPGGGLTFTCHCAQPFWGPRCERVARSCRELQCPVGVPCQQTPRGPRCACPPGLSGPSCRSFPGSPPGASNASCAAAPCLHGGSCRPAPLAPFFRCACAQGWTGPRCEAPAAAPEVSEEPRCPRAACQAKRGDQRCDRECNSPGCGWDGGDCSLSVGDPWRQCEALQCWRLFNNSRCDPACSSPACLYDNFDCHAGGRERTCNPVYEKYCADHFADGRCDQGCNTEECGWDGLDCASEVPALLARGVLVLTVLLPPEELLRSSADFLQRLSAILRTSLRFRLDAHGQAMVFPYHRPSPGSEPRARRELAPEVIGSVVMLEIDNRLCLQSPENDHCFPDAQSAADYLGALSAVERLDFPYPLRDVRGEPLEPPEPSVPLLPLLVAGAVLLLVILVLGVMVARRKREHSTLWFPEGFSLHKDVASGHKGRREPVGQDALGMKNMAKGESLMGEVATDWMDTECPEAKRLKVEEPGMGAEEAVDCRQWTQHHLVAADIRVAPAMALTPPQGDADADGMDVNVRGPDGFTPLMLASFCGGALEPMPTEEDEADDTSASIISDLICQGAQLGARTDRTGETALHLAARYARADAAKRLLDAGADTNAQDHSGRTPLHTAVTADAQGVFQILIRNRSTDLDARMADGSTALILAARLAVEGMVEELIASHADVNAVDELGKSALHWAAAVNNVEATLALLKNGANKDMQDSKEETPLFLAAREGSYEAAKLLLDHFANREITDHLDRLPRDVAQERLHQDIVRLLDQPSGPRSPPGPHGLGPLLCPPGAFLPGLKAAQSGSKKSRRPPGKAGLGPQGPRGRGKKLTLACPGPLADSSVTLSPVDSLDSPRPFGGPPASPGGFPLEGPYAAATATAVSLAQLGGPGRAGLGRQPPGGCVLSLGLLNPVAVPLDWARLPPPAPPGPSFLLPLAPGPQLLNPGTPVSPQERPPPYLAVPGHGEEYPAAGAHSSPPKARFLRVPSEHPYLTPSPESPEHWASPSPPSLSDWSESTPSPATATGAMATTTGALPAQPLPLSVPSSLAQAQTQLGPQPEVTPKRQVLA
# [20] = probe aEGFR binding to arrayed compounds – biochemical, biotinylated probe, 635/667 nm fluorescence, primary screen (AID 1097); conditions: small-molecule microarray, higher = more signal;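 note: probe is a biotinylated anti-EGFR antibody binding compounds printed on slides; score combines fluorescence near 667 nm and signal to noise of each spot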
SMILES,composite z-score [1],composite z-score [2],composite z-score [3],composite z-score [4],composite z-score [5],composite z-score [6],composite z-score [7],z-score [8],composite z-score [9],composite z-score [10],composite z-score [11],z-score [12],z-score [13],z-score [14],composite z-score [15],z-score [16],composite z-score [17],composite z-score [18],composite z-score [19],composite z-score [20]
COc1cc(CO)cc(I)c1O[C@H]1C=C(C(=O)NCCO)C[C@@H](N(CCc2cccc(F)c2)C(=O)CCC2CCCC2)[C@@H]1O,0.0822,0.825,0.195,0.146,0.0011,1.27,1.29,-4.64 (inactive),0.336,0.219,1.55,0.645 (inactive),-6.99 (inactive),-1.02 (inactive),1.7,0.0555 (inactive),-0.0632,1.91,0.922,-0.0302
C=C(C(=O)CC[C@H](OC(=O)c1cccnc1)c1ccccc1OCCO)C(C)C,0.0323,1.78,-0.133,0.636,0.0984,-0.124,0.962,0.276 (inactive),0.106,-0.204,1.53,-2.6 (inactive),-0.267 (inactive),-0.598 (inactive),1.58,-0.0377 (inactive),0.0692,1.71,0.423,0.0004
Cc1cc(C)c(C(O)C2C=CC3C(=O)NC(=O)C3N2Nc2ccccn2)c(C)c1 (stereo not given),0.36,0.135,-0.0878,0.0012,0.486,1.65,0.986,1.03 (inactive),0.578,0.0373,0.442,0.441 (inactive),1.11 (inactive),0.415 (inactive),1.65,-1.16 (inactive),0.0961,0.0197,0.525,0.0221
O=C1O[C@H](c2ccccc2)[C@H](c2ccccc2)N2[C@H]1[C@@H](C(=O)Nc1nc3ccccc3s1)[C@]1(C(=O)Nc3ccc(C#CC4=CCCCC4)cc31)[C@H]2c1ccc(OCCO)cc1,-0.576,0.188,-0.0148,0.556,0.6,0.734,1.11,3.08 (inactive),1.21,0.0834,1.55,1.79 (inactive),1.42 (inactive),1.54 (inactive),3.26,0.476 (inactive),0.291,0.715,1.07,-0.118
C=C(COC)C(=O)CC[C@H](OC(=O)c1cccnc1)c1ccccc1OCCO,-0.0665,0.903,-0.0004,0.675,0.928,0.599,1.24,0.445 (inactive),0.437,-0.236,1.56,-2.31 (inactive),-1.57 (inactive),-0.278 (inactive),1.47,0.473 (inactive),0.157,1.15,1.15,-0.0406
C=CC[C@@]1(C(=O)OC)N=C(c2ccc(OCCCO)cc2)O[C@@H]1c1ccccc1CN=[N+]=[N-],0.0729,0.0269,-0.116,-0.438,0.406,0.482,1.1,-0.484 (inactive),0.166,-0.199,1.3,-3.29 (inactive),-4.42 (inactive),6.32 (inactive),1.41,1.21 (inactive),0.0427,0.744,-0.159,-0.0531
Cc1ccc(F)cc1S(=O)(=O)N[C@@H]1CCN(Cc2ccc(C(F)(F)F)cc2)C1,-0.234,0.588,-0.198,-1.06,-1.26,0.0824,-0.19,-3.87 (inactive),-0.47,-0.283,1.14,-1.27 (inactive),-20.3 (active),-1.1 (inactive),1.08,-4.8 (inactive),-0.227,0.412,-0.145,-0.218
COc1ccc(C(=O)Nc2cccc(CN3C(=O)[C@@]4(O[C@@H](CC(=O)N5Cc6ccccc6C[C@H]5CO)[C@H]([Si](C)(C)c5ccc(OC)cc5)[C@H]4C)c4ccccc43)c2)cc1,0.0279,1.09,-0.0924,0.505,0.493,0.598,1.25,-2.95 (inactive),0.349,-0.0994,1.55,-1.26 (inactive),0.166 (inactive),1.22 (inactive),1.71,-0.209 (inactive),0.0327,1.25,0.893,0.0276
CN(C)CCCC[C@@H]1NC(=O)[C@@H]2C[C@H](C(=O)NCCCCCCN)[C@H](c3ccc(O)cc3)N2C1=O,1.95,0.58,0.15,0.727,0.921,1.39,1.44,-0.0024 (inactive),2.16,0.861,1.18,0.377 (inactive),-2.04 (inactive),0.638 (inactive),2.52,-0.47 (inactive),0.892,0.855,0.526,0.678
C=C(/C(=C/C[C@@H](OC(C)=O)c1ccc(CO)o1)c1cnc2ccccc2c1)C(C)C,-0.524,1.53,-0.0766,1.13,1.53,0.766,1.32,0.439 (inactive),0.284,-0.0618,1.55,1.2 (inactive),-0.767 (inactive),0.375 (inactive),1.86,1.27 (inactive),-0.11,1.08,1.07,0.0367
COCCOC(=O)N1C(=O)[C@@]2(c3cc(C#CCC(C(=O)OC)C(=O)OC)ccc31)[C@H](c1ccc(OCCO)cc1)N1[C@H](c3ccccc3)[C@H](c3ccccc3)OC(=O)[C@H]1[C@@H]2C(=O)NC[C@H](O)c1ccccc1,-1.25,0.501,-0.0272,1.15,1.45,0.824,1.28,-0.89 (inactive),-0.158,-0.521,1.53,2.11 (inactive),1.7 (inactive),7.38 (inactive),3.51,0.0053 (inactive),-0.426,1.46,1.08,-0.0389
O=S(=O)(NCCCO)c1ccc(Br)cc1,-0.109,1.04,-0.112,0.209,0.433,1.07,1.07,-1.91 (inactive),0.14,-0.226,0.607,-1.72 (inactive),-1.57 (inactive),-0.531 (inactive),1.18,0.707 (inactive),-0.18,0.355,-0.271,-0.0363
CO[C@H]1O[C@H](CO)[C@@H](OC(=O)Nc2cccc(F)c2)[C@H](OC(=O)Nc2ccccc2-c2ccccc2)[C@@H]1OC(=O)Nc1ccccc1-c1ccccc1,-0.217,0.568,0.111,0.669,1.65,1.75,1.29,1.16 (inactive),1.02,-0.374,1.55,2.1 (inactive),1.88 (inactive),-1.23 (inactive),3.34,0.675 (inactive),0.134,0.615,1.05,-0.013
COc1c(C)cc(-c2cc3c(c(-c4ccccc4)n2)[Si](C(C)C)(C(C)C)O[C@H]3c2ccccc2)cc1C,-0.409,-0.103,-0.103,0.235,0.234,-0.0051,-0.438,0.361 (inactive),0.291,0.0373,0.431,-0.336 (inactive),-0.253 (inactive),0.0998 (inactive),0.0055,-1.1 (inactive),-0.166,0.37,0.418,-0.0359
COCC1=C([C@H](O)CCc2ccccc2)[C@H](CO)[C@@H]2C(=O)N(Cc3ccccc3)C(=O)[C@@H]2C1,-0.286,-0.133,-0.101,0.085,0.258,-0.295,-0.112,-0.4 (inactive),-0.0829,-0.249,-0.197,0.226 (inactive),-0.819 (inactive),-0.177 (inactive),-0.0602,1.38 (inactive),-0.235,0.49,0.248,-0.0794
O=[N+]([O-])c1ccc(C[n+]2ccc(CCCO)cc2)o1,0.138,0.218,0.0609,0.758,1.53,0.856,1.29,0.472 (inactive),0.181,0.251,0.464,0.593 (inactive),-12.9 (active),-0.302 (inactive),2.46,-2.76 (inactive),0.24,1.73,1.07,0.296
COC(=O)c1nc2oc1CC[C@@H](CO)NC(=O)N(C)Cc1cn(nn1)C[C@H](Cc1ccccc1)NC2=O,0.0478,-0.871,-0.0982,0.0055,0.242,1.01,1.09,-0.605 (inactive),-0.324,-0.226,0.594,0.654 (inactive),-3.35 (inactive),-0.858 (inactive),2.59,2.05 (inactive),-0.139,1.04,0.175,-0.181
CC(C)CNC(=O)[C@@]1(C)c2ccccc2C(=O)N(C(C)C)[C@H]1c1ccc(CO)cc1,0.095,-0.456,-0.0803,-0.435,-1.78,0.0276,-0.266,0.0705 (inactive),-0.37,0.0424,-1.32,0.0968 (inactive),0.481 (inactive),0.0297 (inactive),1.16,-0.0935 (inactive),0.44,-0.933,-2.11,0.0744
COC(=O)[C@@]1(Cc2ccc(F)cc2)[C@H]2c3cc(C(=O)N4CCCC4)n(CCc4ccc(OC)c(Br)c4)c3C[C@H]2CN1C(=O)c1ccccc1,0.502,1.27,0.266,0.832,1.83,1.55,1.29,-0.784 (inactive),1.94,1.68,1.4,0.0318 (inactive),1.53 (inactive),2.31 (inactive),3.52,-0.224 (inactive),0.436,-0.0473,1.03,0.324

# Reference: PubChem BioAssay
